Data on 61 sequences can be found in the supplement of paper PMC11417369.

± gives the standard deviation of the averaged measurements. The full ranking holds about 25,000 sequences; the median of “ln(normalized median fluorescence intensity)” is about 7.9, and the highest 2% start at about 11. For the sample, the highest values were picked, then their nearest neighbours and some sequences at random.

In this assay the test system is PfAP2-I AP2 domain 3 (GST-tagged). Briefly: gcPBM binding intensity (ln(normalized median fluorescence intensity)); higher = stronger DNA binding. The method in brief: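 An Agilent 4 × 180k array of primer-extended double-stranded 36-bp intergenic genomic probes, with negative controls, was incubated for 1 h with GST-tagged P. falciparum DNA-binding domains expressed in E. coli. Alexa488 anti-GST antibody detected bound protein, scanned at 488 nm. Binding intensity is the highest Masliner-normalised natural-log median intensity across replicate spots of either probe orientation.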
Turning to “TTTCTTTTTTTTTGAAGTACATAAAAATATAAAAAA [XGTACX_site311]”, the “gcPBM binding intensity (ln)” value worked out at 8.03 ± 0.085.

On to “ATTAGCAACATTGATAAATATAAACACACGAAAACA [TGCATGCA_negctrl_site97]”, for which the “gcPBM binding intensity (ln)” value worked out at 8.09 ± 0.68. The result for “AAAAAAAAAAAAAAAAAAAGAAAAGAAAATAGGGTT [GTGCAC_negctrl_site421]” reads 8.96 ± 0.22; that for “TTATATAAAGAATGTACACACAGAAATGCACCCACA [CACACA_site2282]”, 11 ± 0.57; that for “ACTTCATTTTTTTTATGTACACAGAAGATTTACAAA [XGTACX_site4021]”, 8.44 ± 0.47. Take “GTGTTAAATTTTTGAACATGCAAGTTTTATTATTGA [TGCATGCA_site478]”: the “gcPBM binding intensity (ln)” value came out at 7.58 ± 0.56.

In the case of “TACATTTTACTTGTTACACACATATAAAATTAACCA [CACACA_site2922]”, the “gcPBM binding intensity (ln)” value came out at 7.82 ± 0.5. The result for “AATGACATTCTTACACGTACAAAATAAAAAATAAAA [XGTACX_site6932]” reads 7.89 ± 0.59; that for “TATGGATAAATAAATACACACATAAATTTAAATATA [CACACA_site1282]”, 7.57 ± 0.61; that for “AATATATATATATGTGCACACATATATAATATGTAT [CACACA_site716]”, 9.2 ± 0.58. The result for “GTTGTGTAATTCGTAACACACATAAAATATATATAA [CACACA_site6059]” reads 7.76 ± 0.48; that for “TTTTCATTTGTGACAGTGCAAAATGTTATATTAAAA [GTGCAC_site9647]”, 9.99 ± 0.3. Then TATATATATATATATGTGCACATATATATGATATTA, with 9.79 ± 0.28; and TGAACTCAACAAAGGGTGCATAACAAAAATAGACGT, with 11.4 ± 0.23. “AAAATAGCTGTATAGAGTACATATAAATAATGTTGT [XGTACX_site5692]”: the “gcPBM binding intensity (ln)” value turned out to be 7.57 ± 0.58. The result for “TATGATGATGAATAACGTACAAAAAAATTAATCACC [XGTACX_site6794]” reads 8.16 ± 0.49; that for “ATCAAAAATATAAAAAATATAAACAATTTATTATCA [CACACA_negctrl_site768]”, 7.32 ± 0.47; that for “TCACCATATAAACGTGCACACTACAAAAATATATAA [CACACA_site5413]”, 11 ± 0.24.

In the case of “CATAAAAATGGATACACACACATAATATATATATAT [CACACA_site3619]”, the “gcPBM binding intensity (ln)” value is 9.08 ± 0.11.

As to CATTTTATTTTCTTTGTGCACAAAAATATTTTTTCT, the “gcPBM binding intensity (ln)” value came to 11.13 ± 0.092. With TTTTTGTTACCTATTGTGCACTTCATATAAATTAAA, the “gcPBM binding intensity (ln)” value was 11.3 ± 0.35.

Turning to “TTTTTTTTTTTTTGTACATGCAAATATTATGAACAC [TGCATGCA_site571]”, the “gcPBM binding intensity (ln)” value is 8.28 ± 0.53. For “TTTGTTATATTTAATACACACATATTATAAACCCAT [CACACA_site3716]”, the “gcPBM binding intensity (ln)” value came out at 7.95 ± 0.59. Turning to “AAAAATATAATATAATGTACACAAAAAAAAAAAAAT [XGTACX_site4914]”, the “gcPBM binding intensity (ln)” value is 8.18 ± 0.15. Then “TATACTTTATATATTTTGTATATATATTTTTTTTAT [TGCATGCA_negctrl_site530]”, with 7.5 ± 0.28. Take “TTTTATAAATACACACGTACGTGTGCATAACGTTTT [XGTACX_site3199]”: the “gcPBM binding intensity (ln)” value stood at 9.465 ± 0.092. For “AATATAAAAATGCACACACACAAAAAAAAAAAAAAA [CACACA_site6546]”, the “gcPBM binding intensity (ln)” value came to 9.03 ± 0.16. The result for “TTGTTATGTTTTATTTGTACGTAGGTTTCTATCAAA [XGTACX_site7636]” reads 8.12 ± 0.35; that for “ATATAATATAACAATACGCACACGTATACAAAAAAA [CACACA_site3151]”, 8.36 ± 0.41. Then ACCCATTTTAATTTAGTGCACATTTTACCTTTATAC, with 11.4 ± 0.35; and “GTATTTCTTTAATATACACACACCAAAACAAAAAAA [CACACA_site579]”, with 8.13 ± 0.49; and “AATATTATAAATGATACACACTTAAAATACAGACAC [CACACA_site8868]”, with 8.19 ± 0.4. The result for “AAAATTTAATATAATGCACACATAAAACAAAAACAA [CACACA_site8071]” reads 10.9 ± 0.64; that for TATAAATTAAAATCAGTGCATATTTTGAAAAACCTC, 9.19 ± 0.41; that for AAAAAAATTACGCAAGTGCATATAATTTAACAAAAA, 9.625 ± 0.007.

As to “AATTGTGCATTATATTGTACACGTGTTGTATATATT [XGTACX_site975]”, the “gcPBM binding intensity (ln)” value was 11.1 ± 0.4. The result for GGTTTGAATTTTTAAGTGCATATAACATAAATGAAA reads 9.86 ± 0.23; that for TCCTGCCTCTCTTTGGTGCGTTGTAACCCTCGAGGA, 10.3 ± 0.11; that for “TAACTTAATTTTAATGCACACAATTTATATATATAT [CACACA_site6022]”, 11.2 ± 0.52. Turning to “AGATAAGATATATACACACACATAAATACGTACAAA [CACACA_site6639]”, the “gcPBM binding intensity (ln)” value was determined as 8.35 ± 0.16.

With AATAAAAATAATATAGTGCATAATATAAGGAAAAAA, the “gcPBM binding intensity (ln)” value amounted to 11.1 ± 0.49. Then “TTTTGTTACTTTTATGTGCACTTATAAAACGAACTA [GTGCAC_site9551]”, with 11.3 ± 0.085; and “TGTCATGATACATACACACACATACACATACACATA [CACACA_site2135]”, with 8.05 ± 0.42; and “ATATATTTATAATACACATGCAATGATATAATATAT [TGCATGCA_site20]”, with 8.43 ± 0.75. Consider ATTTATAATATTCAAGTGCATATATATTTTTTACTT, for which the “gcPBM binding intensity (ln)” value came out at 9.57 ± 0.14.

As for TTGTTGTGTATTATCGTGCACATAATATAAAAGATT, the “gcPBM binding intensity (ln)” value was found to be 11.11 ± 0.078.

Take ATTATCAATATGAAGGTGCATTTAAATAATATTTAC: the “gcPBM binding intensity (ln)” value is 11.3 ± 0.7. Then “ATAAAAAAATTAAATACATGCACATATACACATACA [TGCATGCA_site129]”, with 8.17 ± 0.38; and “AGATATAATAAATATACACACATATATATATATATA [CACACA_site962]”, with 9.2 ± 0.76; and “TTTATCATGAACAGAAGTACATTTATATCAATGTCT [XGTACX_site6470]”, with 7.5 ± 0.47. Then “GAAATTACTTTATAAACACACATTTATTTTATTTTA [CACACA_site7007]”, with 7.95 ± 0.26.

As for “ATAAAAAAAAATATTTGTACACATATTTATATATTA [XGTACX_site8147]”, the “gcPBM binding intensity (ln)” value worked out at 7.63 ± 0.36. Then “TATAAAAATAAGCACACACACAAATATATATTTATT [CACACA_site922]”, with 8.12 ± 0.25; and “TTATAATACCTACAAAGTACAAACTTAAATATGAAC [XGTACX_site5684]”, with 7.68 ± 0.39. For the sequence “ATAAAGGAATTTTATACACACAACATATATATATAT [CACACA_site2861]”, the “gcPBM binding intensity (ln)” value was 9.45 ± 0.6. Then “GAAATATAATTTATTACACACATTTTAAAAAAATTC [CACACA_site1087]”, with 7.74 ± 0.18; and “TTTTTTATTATATAATTGTATATAAAATTATAATTT [GTGCAC_negctrl_site733]”, with 7.67 ± 0.47.

CATGCCTTTAAAAAGGTGCAAACATTTTCACAAACA: the “gcPBM binding intensity (ln)” value came to 10.4 ± 0.35. Then ATATATATAATATAGGTGCACTACTTATTTAAAAAA, with 11.6 ± 0.2; and AAAAGTCTCTTTTTAGTGCACATTTTATTTAAATAT, with 11.32 ± 0.078. Then “TGTGTAATATTCTGTTGTACATAACTCATAAATAAA [XGTACX_site5308]”, with 7.95 ± 0.31.
